A selection: hits, their analogues and other compounds. The true share with any hit is near 6.3%.
NADH enzymes – inhibitors of PK/LDH coupling enzymes, profiling panel, artefact control, biochemical, MLSMR library | IC50, µM (titrated, usually from 10 µM), for inactives: at the highest dose inhibition | AID 774, 2007 | coupled PK/LDH NADH assays, four targets | 0.02% of 65,000 active;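 active means single-dose screening hits from any of four coupled enzyme assays that gave an IC50 when retested across doses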;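 further: the DPM-DC format reads NADH fluorescence rather than 340 nm absorbance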
Spn MK inh – S. pneumoniae MK inhibitors, primary screen, biochemical, PK/LDH-coupled NADH absorbance; mevalonate kinase [Streptococcus pneumoniae D39]; purified MK, PK/LDH-coupled NADH absorbance 340 nm; inhibition, % at 10 µM; 0.48% of 65,000 active;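 active means ranked among the strongest by inhibition in the single 10 µM screen, a fixed top-ranked set picked for dose follow-up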
Autofluor 339 – intrinsic fluorescence of library compounds, ex339/em460 – biochemical, MLSMR library, data from DPM-DC assay, artefact control, profiling panel; compound autofluorescence, ex339/em460 nm, NADH buffer; stronger effect = higher value; 1 = no-compound wells, NADH background; fluorescence fold increase at 10 µM; 5.5% of 65,000 active;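 active means at 10 µM, mean starting fluorescence two-fold or more over control wells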;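 further: signal is the first read of a kinetic run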
PMK inhibit – S. pneumoniae PMK inhibitors, primary screen, biochemical, mevalonate pathway, pilot trial included; AID 539, 2006; purified PMK, PK/LDH-coupled NADH absorbance 340 nm; inhibition, % at 10 µM; phosphomevalonate kinase (Streptococcus pneumoniae D39); 0.49% of 65,000 active;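 active means top-ranked compounds by inhibition in the single 10 µM screen, taking a fixed number of the strongest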;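 further: 0% = full reaction with DMSO carrier and 100% = background rate without enzyme reaction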
Spn DPM-DC inh – S. pneumoniae DPM-DC inhibitors, primary screen, biochemical, PK/LDH-coupled NADH fluorescence; calls only at 10 µM; AID 556, 2006; purified DPM-DC; 0.49% of 65,000 active;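 active means the 320 compounds with the highest percent inhibition in the single-dose primary screen, excluding strongly autofluorescent ones, cut at about 32% in these data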;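 further: kinetic rate of NADH fluorescence loss reporting ADP formed by the decarboxylase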
A340 absorber – compound light absorbance at 340 nm, profiling panel, artefact control, biochemical, MLSMR library, data from PS, PMK, MK assays; fold change at 10 µM; compound absorbance at 340 nm, fold over control; 65,000 tested, under 10 active;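 active means at 10 µM dose, initial 340 nm absorbance at least 2 fold that of control wells; inactive means change under 2 fold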;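 further: initial absorbance extrapolated from kinetic A340 decline of NADH oxidation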
Starred values were filed as active, the others as inactive; i = inactive; / = no result given; + = active, no number.

SMILES | NADH enzymes | Spn MK inh | Autofluor 339 | PMK inhibit | Spn DPM-DC inh | A340 absorber
COc1cccc(-c2cc3nc(-c4ccccc4)cc(N4CCC5(CC4)OCCO5)n3n2)c1 | 8.0% | 2.0 | 2.12* | 13.0 | / | 1.04
CSc1ccc(-c2cc(=O)c3ccccc3o2)cc1 | 3.0% | 0.0 | 2.89* | 14.0 | / | 1.06
Cc1c(=O)n(OCc2c(F)cccc2F)c2ccccc2[n+]1[O-] | 6.0% | 6.0 | 1.12 | 11.0 | i | 1
c1ccc(-c2noc(-c3cccc4ccccc34)n2)cc1 | 8.0% | 8.0 | 2.52* | 11.0 | i | 1.02
COc1ccc(N(C)C(=O)CCC(=O)Nc2ccc3nc(N4CCOCC4)cc(C)c3c2)c(OC)c1 | 9.0% | 4.0 | 4.85* | 13.0 | / | 1.04
O=C(O)CCSc1nc2ccccc2s1 | 1.0% | 0.0 | 1.13 | 4.0 | i | 1.06
Cc1cc(N2CCC(N(C)C3CCCC3)CC2)nc2cc(O)ccc12 | 6.0% | 5.0 | 2.17* | 7.0 | / | 1.16
Cc1cc2nc(-c3ccc(NC(=O)C(C)C)cc3)oc2cc1C | 0.0% | 0.0 | 2.19* | 0.0 | / | 1.13
Cc1ccc(CN(C)CCc2ccccn2)cc1 | 20.0% | 56.0* | 1.11 | 3.0 | i | 1.06
Cc1ccc2nc(-c3ccccn3)cc(C(=O)NC3CCN(C)CC3)c2c1 | 7.0% | 2.0 | 2.95* | 0.0 | i | 1.09
Cc1ccc(Cn2nnnc2CN2CCC(O)(c3ccccc3F)CC2)cc1 | 2.0% | 2.0 | 1.2 | 0.0 | i | 1
Clc1cccc(-c2nnc3sc(-c4ccc5c(c4)OCO5)nn23)c1 | 1.0% | 0.0 | 1.25 | 3.0 | i | 1.05
COC(=O)c1ccc(COc2ccc3c(C)c(C)c(=O)oc3c2)o1 | 7.0% | 6.0 | 2.2* | 8.0 | / | 1.07
Cc1cc(N2CCC(C)CC2)nc2ccc(N3C(=O)CCC3=O)cc12 | 6.0% | 4.0 | 5.04* | 8.0 | / | 1.03
CCSc1nc(-c2ccc(OC)cc2)ccc1C#N | 1.0% | 2.0 | 2* | 0.0 | i | 1.01
CN1CCN(CCCNC(=O)c2cc3c(-c4ccc(Cl)cc4)nn(C)c3s2)CC1 | 3.0% | 3.0 | 2.15* | 2.0 | / | 1.1
Cc1cc(=O)oc2cc3c(cc12)OCCN3 | 8.0% | 4.0 | 2.08* | 11.0 | / | 1.12
CCOC(=O)CN(C(=O)CSc1nnc2c(n1)[nH]c1ccc(OC)cc12)c1ccc(F)cc1 | 6.0% | 10.0 | 1.1 | 7.0 | i | 1
O=C(Nc1ccc(N2CCN(C(=O)c3ccco3)CC2)c(Cl)c1)c1c(F)c(F)c(F)c(F)c1F | 4.0% | 6.0 | 1.13 | 6.0 | i | 1.03
COc1cccc(-c2nn(C)c3sc(C(=O)NCc4ccccn4)cc23)c1 | 7.0% | 7.0 | 4.91* | 7.0 | / | 1.05
COc1ccc(C(=O)Nn2cc3c(c2-c2ccccc2)c(=O)n(C)c(=O)n3C)cc1 | 2.0% | 2.0 | 1.37 | 3.0 | i | 1.08
Cc1ccc(-c2cc(C(=O)NCc3ccco3)c3ccccc3n2)o1 | 9.0% | 11.0 | 4.94* | 6.0 | / | 1.06
c1csc(-c2nnc(-c3ccc(N4CCOCC4)cc3)o2)c1 | 14.0% | 9.0 | 3.71* | 19.0 | / | 1.17
O=C(Nc1ccc(S(=O)(=O)N2CCN(Cc3ccccc3)CC2)cc1)c1cnccn1 | 4.0% | 6.0 | 1.06 | 4.0 | i | 0.99
O=C(Nc1ccc2oc(-c3ccncc3)nc2c1)c1cccs1 | 2.0% | 4.0 | 1.99 | 5.0 | / | 1.04
COc1cccc(C(=O)Nc2ccc(-c3nc4ccccc4o3)c(O)c2)c1 | 8.0% | 4.0 | 2.12* | 12.0 | / | 1.23
Cc1noc(C)c1COC(=O)COc1ccc2c(C)cc(=O)oc2c1 | 4.0% | 0.0 | 1.59 | 0.0 | i | 1.07
COc1cc(C)c(S(=O)(=O)n2ccc(C)n2)cc1C | 3.0% | 10.0 | 1.06 | 0.0 | i | 1.04
CCCCNS(=O)(=O)c1ccc2nc(SCC(=O)c3ccc(C#N)cc3)[nH]c2c1 | 6.0% | 3.0 | 1.06 | 15.0 | i | 1.01
O=C(Nc1ccccc1C(=O)N1CCN(c2ccccc2)CC1)c1ccco1 | 2.0% | 12.0 | 1.03 | 0.0 | i | 1
